Among the data in PubChem BioAssay (EPA / NIEHS) are outcome and AC50 values, retold here.

SMILES strings stand for the structures. “And” between values parts separate entries of the source, which are not always exact repeats. Equal entries are not always repeated. A structure can be active in one record and inactive in another. The source made the active and inactive calls. How the source made its calls: active means hit-call score of the fitted dose curve at least 0.9, where 1 is the maximum; inactive means score below 0.9.

Broadly, the AC50 is the midpoint of the concentration-response curve, whichever way the signal moves.

Read-out in assay [1]: Intercellular Adhesion Molecule 1 (ICAM1), ICAM1 (gene 3383)
Description: BSK_BE3C_ICAM1: BioMAP Diversity Plus: BE3C Assay for Intercellular Adhesion Molecule 1 (ICAM1) Biomarker Activity (AID 2284278).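 Further: cell-surface ICAM-1 protein level quantified by ELISA.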 The conditions noted are these: primary human bronchial epithelial cells. A digest of the protocol:
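Primary human bronchial epithelial cells were exposed to compound for 24 h, after which cell-surface ICAM-1 was quantified by ELISA. Activity was fitted in the gain-of-signal direction against DMSO as negative control and baseline.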

Read-out in assay [2]: Interferon-inducible T-cell alpha chemoattractant (ITAC), CXCL11 (gene 6373)
Description: BSK_BE3C_ITAC: BioMAP Diversity Plus: BE3C Assay for Interferon-inducible T-cell alpha chemoattractant (ITAC) Biomarker Activity (AID 2284279). The following applies: primary human bronchial epithelial cells. A digest of the protocol:
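Steps: dose human bronchial epithelial cells with chemical; incubate 24 h; measure I-TAC by ELISA; fit endpoint in positive direction against DMSO control. Cytotoxicity was checked in parallel cultures by SRB staining at harvest.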

Read-out in assay [3]: Interleukin-8 (IL8), CXCL8 (gene 3576)
Put plainly: BSK_BE3C_IL8: BioMAP Diversity Plus: BE3C Assay for Interleukin-8 (IL8) Biomarker Activity (AID 2284280). The following applies: primary human bronchial epithelial cells. A digest of the protocol: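 Primary human bronchial epithelial cells (BE3C system) exposed 24 h; IL-8 measured by ELISA and fitted in positive direction versus DMSO. Overt cytotoxicity assessed by SRB total-protein staining in parallel cultures.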

Read-out in assay [4]: Epidermal growth factor receptor (EGFR), EGFR (gene 1956)
Description: BSK_BE3C_EGFR: BioMAP Diversity Plus: BE3C Assay for Epidermal growth factor receptor (EGFR) Biomarker Activity (AID 2284281). The conditions noted are these: primary human bronchial epithelial cells. A digest of the protocol:
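Human primary bronchial epithelial cells (BE3C system) dosed with chemicals; EGFR measured by ELISA at 24 h, fitted in the positive direction relative to DMSO. Cytotoxicity tracked in parallel cultures by SRB total-protein staining.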

Read-out in a further assay: KRT18 (gene 3875)
Description: BSK_BE3C_Keratin818: BioMAP Diversity Plus: BE3C Assay for Keratin 818 Biomarker Activity (AID 2284282). The conditions noted are these: primary human bronchial epithelial cells. An outline of the steps: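 Human primary bronchial epithelial cells in the BE3C system were exposed to test chemical for 24 h, then Keratin 8/18 was quantified by ELISA. Activity was fitted in the positive direction against DMSO as negative control and baseline.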

Read-out in assay [5]: Plasminogen activator inhibitor-1 (PAI1), SERPINE1 (gene 5054)
Put plainly: BSK_CASM3C_PAI1: BioMAP Diversity Plus: CASM3C Assay for Plasminogen activator inhibitor-1 (PAI1) Biomarker Activity (AID 2284284).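 Further: PAI-1 protein level measured by ELISA 24 h after dosing.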 The conditions noted are these: primary human coronary artery smooth muscle cells.

Read-out in assay [6]: Monocyte Chemoattractant Protein-1 (MCP1), CCL2 (gene 6347)
Description: BSK_hDFCGF_MCP1: BioMAP Diversity Plus: hDFCGF Assay for Monocyte Chemoattractant Protein-1 (MCP1) Biomarker Activity (AID 2284285). The conditions noted are these: primary human foreskin fibroblasts. An outline of the steps: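 Human foreskin fibroblasts (hDFCGF system) were exposed to compound and secreted MCP-1 was measured by ELISA after 24 hours. Activity was fitted relative to DMSO. Cytotoxicity was checked by SRB total-protein staining in parallel cultures.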

Read-out in assay [7]: Intercellular Adhesion Molecule 1 (ICAM1), ICAM1 (gene 3383)
Put plainly: BSK_hDFCGF_ICAM1: BioMAP Diversity Plus: hDFCGF Assay for Intercellular Adhesion Molecule 1 (ICAM1) Biomarker Activity (AID 2284287). The following applies: primary human foreskin fibroblasts. A digest of the protocol:
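Primary human foreskin fibroblasts (hDFCGF system) dosed with chemical; ICAM-1 quantified by ELISA at 24 h relative to DMSO. Parallel SRB total-protein staining to assess overt cytotoxicity.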

Read-out in assay [8]: TIMP metallopeptidase inhibitor 2 (TIMP2), TIMP2 (gene 7077)
Put plainly: BSK_hDFCGF_TIMP2: BioMAP Diversity Plus: hDFCGF Assay for TIMP metallopeptidase inhibitor 2 (TIMP2) Biomarker Activity (AID 2284289). The conditions noted are these: primary human foreskin fibroblasts. An outline of the steps: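 Primary human foreskin fibroblasts in the hDFCGF system, dosed for 24 h; TIMP-2 level measured by ELISA, fitted in the positive direction against DMSO; cytotoxicity checked in parallel by sulforhodamine B total protein staining.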

Read-out in assay [9]: urokinase Plasminogen Activator (uPA), PLAU (gene 5328)
Description: BSK_BF4T_uPA: BioMAP Diversity Plus: BF4T Assay for urokinase Plasminogen Activator (uPA) Biomarker Activity (AID 2284275). The conditions noted are these: primary human bronchial epithelial cells with fibroblasts. A digest of the protocol:
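Co-culture of human bronchial epithelial cells and dermal fibroblasts; uPA quantified by ELISA 24 hours after dosing, fitted relative to DMSO. Parallel SRB total-protein staining assessed overt cytotoxicity.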

Read-out in assay [10]: Matrix Metallopeptidase 9 (MMP9), MMP9 (gene 4318)
Put plainly: BSK_BF4T_MMP9: BioMAP Diversity Plus: BF4T Assay for Matrix Metallopeptidase 9 (MMP9) Biomarker Activity (AID 2284276). The following applies: primary human bronchial epithelial cells with fibroblasts. An outline of the steps: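 Co-culture of human bronchial epithelial cells and dermal fibroblasts dosed for 24 h; MMP-9 quantified by ELISA and fitted upward versus DMSO. Cytotoxicity monitored in parallel cultures by SRB total-protein staining at the biomarker time point.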

Read-out in assay [11]: Interleukin-8 (IL8), CXCL8 (gene 3576)
Put plainly: BSK_IMphg_IL8: BioMAP Diversity Plus: IMphg Assay for Interleukin-8 (IL8) Biomarker Activity (AID 2284277). The conditions noted are these: primary human endothelial cells with macrophages. An outline of the steps:
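Co-culture of human venular endothelial cells and macrophages exposed to chemicals for 24 h; IL-8 quantified by ELISA and compared against the DMSO baseline, with SRB total-protein staining in parallel cultures for cytotoxicity.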

Read-out in assay [12]: Vascular cell adhesion molecule 1 (VCAM1), VCAM1 (gene 7412)
Description: BSK_IMphg_VCAM1: BioMAP Diversity Plus: IMphg Assay for Vascular cell adhesion molecule 1 (VCAM1) Biomarker Activity (AID 2284286). The conditions noted are these: primary human endothelial cells with macrophages. A digest of the protocol: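 Human venular endothelial cells co-cultured with macrophages; VCAM-1 quantified by ELISA 24 h after dosing, fitted in the positive direction against DMSO. Cytotoxicity was checked in parallel cultures by SRB total-protein staining (0.1% SRB after 10% TCA fixation, 560 nm).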

Read-out in the next assay: CD40, CD40 (gene 958)
Description: BSK_IMphg_CD40: BioMAP Diversity Plus: IMphg Assay for CD40 Biomarker Activity (AID 2284288). The conditions noted are these: primary human endothelial cells with macrophages. An outline of the steps:
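Venular endothelial cells co-cultured with macrophages (human primary), CD40 measured by ELISA 24 h after dosing. Positive-direction fit vs DMSO baseline; cytotoxicity tracked by SRB total-protein staining in parallel cultures.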

Read-out in assay [13]: Interleukin-1 alpha (IL1a), IL1A (gene 3552)
Description: BSK_IMphg_IL1a: BioMAP Diversity Plus: IMphg Assay for Interleukin-1 alpha (IL1a) Biomarker Activity (AID 2284290). The following applies: primary human endothelial cells with macrophages. An outline of the steps:
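Human venular endothelial cells co-cultured with macrophages, IMphg system. IL-1α is measured by ELISA 24 h after dosing and fitted in the positive direction against DMSO. Cytotoxicity is assessed by SRB staining of parallel cultures.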

Read-out in assay [14]: E-selectin (Homo sapiens) (UniProt P16581)
Put plainly: BSK_IMphg_ESelectin: BioMAP Diversity Plus: IMphg Assay for Eselectin Biomarker Activity (AID 2284291). The conditions noted are these: primary human endothelial cells with macrophages. A digest of the protocol:
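Human venular endothelial cell–macrophage co-culture, E-selectin measured by ELISA 24 h after chemical dosing. Signal fitted in the positive direction against DMSO as negative control and baseline.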

Assay [15] in a line: BSK_IMphg_SRB: Viability Assessment in the BioMAP Diversity Plus: IMphg Assay (AID 2284292).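 Further: measured one day after compound addition.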 The following applies: primary human endothelial cells with macrophages. An outline of the steps:
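Human venular endothelial cells with macrophages, 24 h after chemical dosing; total protein by 0.1% SRB staining after 10% TCA fixation, read at 560 nm. Positive-direction fitting versus DMSO baseline.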

Read-out in assay [16]: Macrophage colony-stimulating factor (MCSF), CSF1 (gene 1435)
Description: BSK_IMphg_MCSF: BioMAP Diversity Plus: IMphg Assay for Macrophage colony-stimulating factor (MCSF) Biomarker Activity (AID 2284293). The following applies: primary human endothelial cells with macrophages. A digest of the protocol: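 Co-culture of human venular endothelial cells and macrophages, 24 hours of chemical exposure. M-CSF quantified by ELISA, with parallel SRB total-protein staining for cytotoxicity; activity fitted relative to DMSO.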

Read-out in assay [17]: Interleukin-10 (IL10), IL10 (gene 3586)
Put plainly: BSK_IMphg_IL10: BioMAP Diversity Plus: IMphg Assay for Interleukin-10 (IL10) Biomarker Activity (AID 2284294). The following applies: primary human endothelial cells with macrophages. A digest of the protocol:
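Human venular endothelial cells cocultured with macrophages, dosed 24 h; IL-10 measured by ELISA, activity relative to DMSO. Cytotoxicity assessed in parallel cultures by sulforhodamine B total-protein staining.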

The nature of assay [18]: BSK_IMphg_SRB.Mphg: Macrophage Viability Assessment in the BioMAP Diversity Plus: IMphg Assay (AID 2284295). The following applies: primary human endothelial cells with macrophages. An outline of the steps:
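Venular endothelial cells co-cultured with macrophages, read 24 h after dosing. Total protein measured by 0.1% SRB staining after 10% TCA fixation, absorbance at 560 nm. Fitted in positive direction against DMSO baseline.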

Sequence of E-selectin (Homo sapiens) (P16581 whole entry, looked up): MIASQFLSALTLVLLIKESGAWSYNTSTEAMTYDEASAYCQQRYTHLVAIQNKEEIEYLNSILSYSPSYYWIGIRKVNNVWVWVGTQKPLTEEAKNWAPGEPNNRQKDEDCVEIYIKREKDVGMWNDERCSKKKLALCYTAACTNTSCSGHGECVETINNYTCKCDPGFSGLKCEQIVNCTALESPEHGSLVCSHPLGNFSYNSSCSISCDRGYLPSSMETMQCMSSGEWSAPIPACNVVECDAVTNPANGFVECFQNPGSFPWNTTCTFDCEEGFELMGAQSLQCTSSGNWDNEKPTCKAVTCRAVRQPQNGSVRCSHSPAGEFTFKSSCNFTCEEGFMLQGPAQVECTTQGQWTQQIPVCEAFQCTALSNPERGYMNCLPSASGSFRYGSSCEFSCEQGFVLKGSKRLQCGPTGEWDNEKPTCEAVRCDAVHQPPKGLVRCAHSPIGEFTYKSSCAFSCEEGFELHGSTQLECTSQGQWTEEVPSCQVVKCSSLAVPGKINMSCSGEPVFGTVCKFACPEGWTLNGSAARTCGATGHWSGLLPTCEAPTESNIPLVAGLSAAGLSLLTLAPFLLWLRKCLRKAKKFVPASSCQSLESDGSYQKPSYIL

In the case of `c1ccc(OCCOc2ccccc2)cc1`, the outcome (in [1]; in [2]; in assay [3]; in assay [4]; with KRT18 (gene 3875); in [5]) was inactive. The outcome in [6], in assay [7] and in [8] was inactive. Besides, the AC50 in assay [8] is 3.6 µM (active).
With `O=C(O)C(F)(F)OC(F)(F)C(F)(F)OC(F)(F)C(F)(F)C(F)(F)C(F)(F)F`, the result (in [9]; in assay [10]; in assay [11]; in assay [1]; in assay [3]; with KRT18 (gene 3875)) was inactive. Moreover, the outcome in assay [5] was “inactive”; in assay [6] it was “inactive”; in assay [12], “inactive”; in assay [7], “inactive”; with CD40, CD40 (gene 958) it was “inactive”; in [8], “inactive”. Further, the outcome in assay [13], in assay [14], in assay [15], in [16] and in [18] was inactive. For the same compound, the AC50 in assay [2] was 7.77 µM (active) and 7.6 µM (active); in assay [4], 35 µM (active) and 17.7 µM (active); with CD40, CD40 (gene 958), 30 µM (active); in assay [17] it was 46.5 µM (active) and 49.5 µM (active).
For the compound `OCC(F)(OC(F)(F)C(F)(OC(F)(F)C(F)(F)C(F)(F)F)C(F)(F)F)C(F)(F)F` (configuration not stated), the result in assay [9], in assay [10], in [11], in assay [1], in assay [2] and in [3] was inactive. Further, the outcome in [4] is “inactive”; in the assay with KRT18 (gene 3875) it was “inactive”; in assay [5], “inactive”; in assay [12], “inactive”; with CD40, CD40 (gene 958), “inactive”; in assay [13], “inactive”. The result in [15], in assay [16], in assay [17] and in [18] was inactive. Also, the AC50 in assay [2] is 5.2 µM (active); in assay [6], 4.79 µM (active) and 2.83 µM (active); in assay [7] it was 5.06 µM (active) and 2.52 µM (active); in assay [8] it was 2.07 µM (active) and 198 nM (active); in assay [14] it was 5.64 µM (active) and 3.5 µM (active); in assay [15], 6.17 µM (active). Further, the concentration at half-maximal activity (AC50) in [17] is 3.33 µM (active); in assay [18], 4.31 µM (active).
Regarding `CC(C)(CO)CO`, the outcome (in assay [1]; in assay [2]; in assay [3]; in [4]; with KRT18 (gene 3875); in [5]) was inactive. Besides, the outcome in assay [6], in assay [7] and in assay [8] was inactive.
On to `CCCCN(CCO)CCO`, for which the outcome (in assay [1]; in assay [2]; in [3]; in assay [4]; in the assay with KRT18 (gene 3875); in assay [5]) was inactive. Also, the result in assay [6], in assay [7] and in assay [8] was inactive. Further, the AC50 in assay [8] was 4.34 µM (active).
For `CC(C)CCCC(C)(C)O`, the outcome (in assay [1]; in assay [2]; in assay [3]; in assay [4]; with KRT18 (gene 3875); in [5]) was inactive. In addition, the outcome in assay [6], in [7] and in assay [8] was inactive.
On to `CCn1cc(C(=O)O)c(=O)c2ccc(C)nc21`, for which the result (in assay [1]; in assay [2]; in [3]; in assay [4]; with KRT18 (gene 3875); in assay [5]) was inactive. Moreover, the result in [6], in assay [7] and in [8] was inactive.
